According to PubChem BioAssay AID686979 (National Center for Advancing Translational Sciences (NCATS), 2013):
Where “and” joins values, the source holds several entries; their conditions need not be identical. Equal values may be shown once. Out of some 420,000 compounds screened, about 50,000 (12%) were called active. Inconclusive results (about 26%) are left out. Only a selection was taken, and actives are over-represented in it overall. Unmarked numbers belong to inactive results. Calls come from the whole dose curve; as a rule, active = well fitted inhibition curve with a large enough effect; inconclusive = small, poorly fitted or top-dose-only effect; inactive = flat fitted curve, though single readings scatter.

assay: qHTS for Inhibitors of human tyrosyl-DNA phosphodiesterase 1 (TDP1): qHTS in cells in presence of CPT; settings: chicken DT40 Tdp1-/-;hTDP1 cells + 20 nM CPT, ATP luminescence, 48 h; series mostly up to 46.2 µM; activity change, negative = growth inhibition: at the top concentration; note: nearly all actives have a fitted effect of over 55% in size
Outline: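 Chicken DT40 Tdp1-/- cells complemented with human TDP1, 400 cells/well, exposed to compounds plus 20 nM camptothecin for at least 48 h at 37 C; viability read as ATP content by CellTiter-Glo luminescence.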
% is set by controls: 0 for no effect and ±100 for the full control effect; potency is the fitted concentration of half-maximal effect.

First: Cc1ccc(OCC(=O)NCCCNC(=O)c2cccnc2)cc1C
Second: O=C(NCCO)c1cccc(-c2cccc3nccn23)c1
The “activity change, negative = growth inhibition” value of the first is lower: -10.9% for the first, 8.69% for the second.

Compared with CCCCn1c(N)c(N(CCC(C)C)C(=O)COC(=O)c2cccnc2OCC)c(=O)[nH]c1=O, CCc1ccccc1NC(=O)CN(C)S(=O)(=O)c1ccc2c(c1)c(=O)n(C)c(=O)n2C is lower in “activity change, negative = growth inhibition” value: -10.1% for the first, -12.8% for the second.

First: COCCC(=O)Nc1ccc2c(c1)CN(C(=O)CCOC)CC2
Second: COc1cccc(CNC(=O)CCCC(=O)Nc2cccc([N+](=O)[O-])c2)c1
The “activity change, negative = growth inhibition” value of the first is higher: -9.78% for the first, -19.6% for the second.

Going from CC1O[C@@H](OC2C(O)C(C)O[C@H](OC(=O)[C@]34CCC(C)(C)C[C@H]3C3=CCC5[C@@]6(C)CC(O)C(O[C@@H]7OC(CO)C(O)[C@@H](O)[C@@H]7O)[C@@](C)(C(=O)O)C6CC[C@@]5(C)[C@]3(CO)CC4)C2O[C@H]2OC(C)[C@@H](O[C@@H]3OCC(O[C@@H]4OC(CO)C(O)[C@H](O)C4O)[C@@H](O)[C@@H]3O)[C@H](O)C2O)C(O)C(O)C1O (stereo not given in full) to CC(C)C[C@H](NC(=O)C1CCC(CNC(=O)[C@@H]2CCCN2C(=O)OC(C)(C)C)CC1)C(=O)O (stereo not given in full), the “activity change, negative = growth inhibition” value rises from 11.8% to 29.8%.

Going from Cc1cc(C)cc(N(CCC#N)C(=O)CN2C(=O)NC3(CCCC3)C2=O)c1 to Cc1cccc(N=C2SC(C)CN2C(=O)CN2C(=O)NC3(CCCC3)C2=O)c1 (stereo not given), the “activity change, negative = growth inhibition” value rises from -11.4% to 1.26%.

Going from CC(NS(=O)(=O)c1ccc(OCC(=O)N2CCCC2)cc1)c1ccccc1 (stereo not given) to CCOc1ccc(S(=O)(=O)N2CCC(c3ccccc3)CC2)cc1C(=O)O, the “activity change, negative = growth inhibition” value rises from -4.52% to 3%.

Going from COc1ccc(C2CC(c3cccs3)Nc3nnnn32)cc1 (stereo not given) to CS(=O)(=O)Nc1ccc(C2=NN(S(C)(=O)=O)C(c3cccs3)C2)cc1 (stereo not given), the “activity change, negative = growth inhibition” value falls from 18.1% to -4.9%.

First: COc1ccc(Nc2ncnc3sc(-c4ccccc4)cc23)c(OC)c1
Second: COc1ccc(NC(=O)CC2COc3ccccc3O2)c(OC)c1 (stereo not given)
The “activity change, negative = growth inhibition” value of the first is lower: -21.8% for the first, -21% for the second.

Going from COc1cccc(NC(=O)CSc2nnc(-c3cccnc3)o2)c1 to COc1ccccc1-n1nnnc1SCC(=O)NC(=O)Cc1ccccc1, the “activity change, negative = growth inhibition” value falls from -1.45% to -8.14%.

First: COc1ccc(/C=N/S(=O)(=O)c2ccccc2)cc1OC
Second: COc1cc(C=O)ccc1Oc1nnnn1-c1ccccc1
The “activity change, negative = growth inhibition” value of the first is lower: 4.71% for the first, 13.2% for the second.

Compared with CC(=O)Nc1cc(-c2ccccc2F)cn2c(-c3cccc(C(F)(F)F)c3)cnc12, Cc1ccccc1C(=O)Nc1ccccc1Sc1ccccc1 is higher in “activity change, negative = growth inhibition” value: -101% for the first, 5.44% for the second.

First: COCCNc1ccnc(-c2cccc(NS(C)(=O)=O)c2)n1
Second: CCOc1ccccc1C1CC(c2cccc(NS(C)(=O)=O)c2)=NN1C(=O)c1ccccc1 (stereo not given)
The “activity change, negative = growth inhibition” value of the first is higher: -0.332% for the first, -6.18% for the second.

First: O=C(CCn1nnc2ccccc2c1=O)N[C@@H](Cc1c[nH]c2ccccc12)C(=O)O
Second: Cc1c(NC(=O)CSCc2ccccc2)cccc1C(=O)O
The “activity change, negative = growth inhibition” value of the first is higher: 14.2% for the first, -1.33% for the second.

Compared with COc1ccc(S(=O)(=O)N2CCOCC2)cc1NC(=O)CC1CC2CCC1C2 (stereo not given), COc1ccc(C)cc1S(=O)(=O)N1CCN(S(=O)(=O)c2cc(C(=O)O)ccc2C)CC1 is higher in “activity change, negative = growth inhibition” value: -25.8% for the first, -0.611% for the second.

First: O=C(O)CC(CC(=O)N1CCOCC1)c1ccccc1 (stereo not given)
Second: COc1cc(C(=O)N/C(=C\c2cn(C)c3ccccc23)C(=O)N2CCOCC2)cc(OC)c1OC
The “activity change, negative = growth inhibition” value of the first is lower: 3.43% for the first, 12.5% for the second.

Going from Cc1ccc(CN2COc3cc(C)c4c(oc(=O)c5ccccc54)c3C2)cc1 to Cc1ccc2oc(=O)c3cnn(CC(=O)NCc4ccccc4Cl)c3c2c1, the “activity change, negative = growth inhibition” value rises from -24% to 13.6%.

Compared with CCCCNC(=O)N(O)C1N(/N=C/c2ccccc2O)C(=S)SC1(C)C (stereo not given), Cc1nnc(N2CCCC(C(=O)NCCN(C)C)C2)c2nn(-c3ccccc3)c(C)c12 (stereo not given) is higher in “activity change, negative = growth inhibition” value: -27.3% for the first, -16.4% for the second.

First: COc1ccnc(Oc2ccccc2)c1-c1ncn[nH]1
Second: COc1ccccc1-n1cnc2cc(C(=O)NCC3CCCO3)ccc21 (stereo not given)
The “activity change, negative = growth inhibition” value of the first is higher: 1.93% for the first, -18% for the second.

First: COc1cccc(C(=O)NCCS(=O)(=O)NCC2CCCO2)c1 (stereo not given)
Second: COc1ccc(CN2C(=O)C(CC(=O)NCc3cccc4ccccc34)CC(C(=O)N3CCOCC3)=C2C)cc1 (stereo not given)
The “activity change, negative = growth inhibition” value of the first is higher: 1.27% for the first, -12.7% for the second.

Going from COc1ccc(-n2nc3c(N4CCC(C(=O)NCc5ccccc5)CC4)nnc(C)c3c2C)cc1 to CCOC(=O)C1CCN(C(=O)Cn2nc(C)c3c(C)n(-c4ccccc4)nc3c2=O)CC1, the “activity change, negative = growth inhibition” value rises from -21.8% to -18%.

Compared with Cc1ccc(NC(=O)N2CCC(C(=O)NCc3ccc(F)cc3)CC2)cc1, Cc1ccc(S(=O)(=O)N2CCN(C)CC2)cc1 is higher in “activity change, negative = growth inhibition” value: -17.6% for the first, 18.1% for the second.

Going from Cc1ccc(C=O)cc1Cl to Cc1ccc(C)c(S(=O)(=O)n2nc(C)c(S(=O)(=O)N3CCC(C)CC3)c2C)c1, the “activity change, negative = growth inhibition” value rises from -16.7% to -7.4%.

Compared with Cc1nc2scc(-c3cccs3)c2c(=O)n1N, CCNC(=O)Cn1nc(C)n2c(cc3c(OC)cccc32)c1=O is higher in “activity change, negative = growth inhibition” value: 0.389% for the first, 7.15% for the second.

Going from [2H]C(CCOS(N)(=O)=O)c1ccccc1 (stereo not given) to CN(Cc1ccccc1)C(=O)COC(=O)c1ccccc1Nc1ccccc1, the “activity change, negative = growth inhibition” value rises from -11.5% to -0.608%.

First: CCC(C)N(C(=O)CSc1nnnn1-c1ccccc1OC)C1CCS(=O)(=O)C1 (stereo not given)
Second: COc1ccc(C2=NN(C(=O)CCC(=O)O)C(c3cccs3)C2)cc1OC (stereo not given)
The “activity change, negative = growth inhibition” value of the first is lower: -22.6% for the first, 16% for the second.

Going from CS(=O)(=O)Nc1cccc(C2=NN(S(=O)(=O)c3ccccc3)C(c3cccs3)C2)c1 (stereo not given) to O=[N+]([O-])c1ccc(S(=O)(=O)N2CCN(c3nc(-c4ccccc4)nc4ccccc34)CC2)cc1, the “activity change, negative = growth inhibition” value rises from -5.61% to 1.79%.

For CCOC(=O)c1ccc(-n2c(CCC(=O)O)ccc2-c2ccccc2)cc1, the Potency was “inactive”.
With COc1cccc(-c2cc(NC(C)=O)c3ncc(-c4cccc(C(C)=O)c4)n3c2)c1 the Potency was 23.1 µM (active).
In the case of COc1ccc(-c2cc(NC=O)c3ncc(-c4ccccc4)n3c2)cc1OC, the Potency is reported as 6.51 µM (active).
For CC(=O)c1ccc(-c2cnc3c(NC=O)cc(-c4cccc(NS(C)(=O)=O)c4)cn23)cc1, the Potency was 23.1 µM (active).
In the case of COc1ccc(-c2cc(NC=O)c3ncc(-c4cccc(C(=O)N(C)C)c4)n3c2)c(OC)c1, the Potency is reported as 23.1 µM (active).
With COc1cccc(/C=C2\Sc3ccc(C(=O)NCC4CCCO4)cc3N(C)C2=O)c1 (stereo not given) the Potency was 18.4 µM (active).
In the case of CCOc1ccc(CNC(=O)C2CCCN(c3nnc(C)c4c(C)n(-c5ccccc5)nc34)C2)cc1 (stereo not given), the Potency is reported as 13 µM (active).
With CCc1ccc(CNC(=O)C2CCN(c3nnc(C)c4c(C)n(-c5ccc(C)cc5)nc34)CC2)cc1 the Potency was 5.17 µM (active) and 16.4 µM (active).
With COc1ccccc1-n1nnnc1S(=O)(=O)Cc1ccc(Cl)cc1 the Potency was 5.8 µM (active).
With CCS(=O)(=O)Nc1ccc(C2=NN(C(C)=O)C(c3cccs3)C2)cc1 (stereo not given) the Potency was 4.11 µM (active).
In the case of CS(=O)(=O)Nc1cccc(C2=NN(C(=O)c3cccc(F)c3)C(c3cccs3)C2)c1 (stereo not given), the Potency is reported as 23.1 µM (active).
For Cc1ccc(S(=O)(=O)N2CCN(c3ncnc4ccccc34)CC2)cc1, the Potency was 461 nM (active) and 1.58 µM (active).
For Cc1ccc(C)c(S(=O)(=O)N2CCN(c3ncnc4sccc34)CC2)c1, the Potency was 11.6 µM (active).
